{
  "source": "PubChem BioAssay (Tox21)",
  "note": "Records with an inconclusive call do not appear. Activity calls are given as the source filed them. Unless noted, the call rests on the fitted dose curve; in most records, active means well fitted inhibition curve with a large enough effect in the repeat runs; inconclusive means weak or mixed curves; inactive means no such curve, though single readings can be large or run the other way. On the % scale 0 is the no-effect control and ±100 the full control effect; potency means the concentration at half of the fitted maximal effect.",
  "data": [
    {"test_system": "not listed separately", "assay": "qHTS assay for small molecule agonists of the p53 signaling pathway (AID 651631; calls by dose curve; further: nearly all actives have a fitted effect of over 15% in size)", "conditions": "HCT-116 p53RE-bla reporter, beta-lactamase FRET ratio, 16 h; series mostly up to 73.3 µM; activation: at the top concentration", "outline": "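HCT-116 p53RE-bla reporter line, 16 h compound treatment at 37 °C, then fluorescence after 2 h with B/G FRET substrate.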", "values": [
      {"molecule": "Nc1ccc(Cl)cc1Cl", "activation": "1.12% (inactive)"},
      {"molecule": "C=CC(=O)OCCCC", "activation": "-1.6% [at 95.1 µM] (inactive)"},
      {"molecule": "C[C@@]12C(=O)OC(=O)[C@]1(C)C1CCC2O1", "Potency": "1.6 µM (active)"},
      {"molecule": "Cc1cccc([N+](=O)[O-])c1C", "activation": "-1.83% [at 95.1 µM] (inactive)"},
      {"molecule": "Brc1c2ccccc2cc2ccccc12", "Potency": "61.8 µM (active)"},
      {"molecule": "COCCOC(=O)c1ccccc1C(=O)OCCOC", "activation": "-2.96% (inactive)"},
      {"molecule": "CCCCC(CC)COC(=O)CCCCC(=O)OCC(CC)CCCC", "note": "(stereo not given)", "activation": "-2.36% (inactive)"},
      {"molecule": "c1ccncc1", "activation": "-0.683% [at 95.1 µM] (inactive)"},
      {"molecule": "CCc1cccc(C)c1N", "activation": "3.17% (inactive)"}
    ]},
    {"biological_target": "Aromatase (Homo sapiens) (UniProt P11511)", "sequence (P11511 whole entry, looked up)": "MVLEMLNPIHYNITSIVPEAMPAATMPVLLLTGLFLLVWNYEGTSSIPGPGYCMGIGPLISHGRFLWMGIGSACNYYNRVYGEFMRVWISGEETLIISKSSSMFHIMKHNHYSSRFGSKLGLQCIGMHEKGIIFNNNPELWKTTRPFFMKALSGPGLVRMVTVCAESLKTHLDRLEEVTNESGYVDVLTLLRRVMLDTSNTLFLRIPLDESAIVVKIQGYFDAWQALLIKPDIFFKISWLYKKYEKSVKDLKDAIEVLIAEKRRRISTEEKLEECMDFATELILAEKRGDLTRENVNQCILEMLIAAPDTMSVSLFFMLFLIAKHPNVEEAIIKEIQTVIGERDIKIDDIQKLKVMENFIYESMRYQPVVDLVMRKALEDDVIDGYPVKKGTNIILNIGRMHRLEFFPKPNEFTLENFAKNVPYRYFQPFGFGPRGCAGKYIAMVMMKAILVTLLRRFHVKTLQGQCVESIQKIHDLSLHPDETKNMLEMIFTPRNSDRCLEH", "assay": "qHTS assay to identify aromatase inhibitors (AID 743083); further: nearly all actives have a fitted effect of over 55% in size", "conditions": "MCF-7 aro ERE, testosterone-driven ERE luciferase, 24 h; series mostly up to 70.3 µM; activity, negative = inhibition: at the top concentration", "values": [
      {"molecule": "C=CC(=O)OCCCC", "activity, negative = inhibition": "0.447% [at 95 µM] (inactive)"},
      {"molecule": "O=C(O)C(c1ccc(Cl)cc1)c1ccc(Cl)cc1", "activity, negative = inhibition": "8.75% (inactive)"},
      {"molecule": "Clc1ccccc1-c1ccccc1Cl", "Potency": "78.1 µM (active)"},
      {"molecule": "C[C@@]12C(=O)OC(=O)[C@]1(C)C1CCC2O1", "Potency": "3.59 µM (active)"},
      {"molecule": "Cc1cccc([N+](=O)[O-])c1C", "activity, negative = inhibition": "6.07% (inactive)"},
      {"molecule": "Brc1c2ccccc2cc2ccccc12", "activity, negative = inhibition": "26.5% [at 95 µM] (inactive)"},
      {"molecule": "CC(CCl)OC(C)CCl", "note": "(stereo not given)", "activity, negative = inhibition": "-0.0628% (inactive)"},
      {"molecule": "Nc1cccc([N+](=O)[O-])c1", "activity, negative = inhibition": "2.93% (inactive)"},
      {"molecule": "Brc1ccc(Br)c(Br)c1", "activity, negative = inhibition": "-4.7% [at 95 µM] (inactive)"},
      {"molecule": "Oc1c(Cl)ccc(Cl)c1Cl", "activity, negative = inhibition": "9.28% (inactive)"},
      {"molecule": "C1=CC2C3C=CC(C3)C2C1", "note": "(stereo not given)", "activity, negative = inhibition": "-14.6% (inactive)"},
      {"molecule": "Brc1c2ccccc2c(Br)c2ccccc12", "activity, negative = inhibition": "2.07% [at 8.47 µM] (inactive)"},
      {"molecule": "COCCOC(=O)c1ccccc1C(=O)OCCOC", "activity, negative = inhibition": "1.26% (inactive)"},
      {"molecule": "CCCCC(CC)COC(=O)CCCCC(=O)OCC(CC)CCCC", "note": "(stereo not given)", "activity, negative = inhibition": "4.24% (inactive)"},
      {"molecule": "c1ccncc1", "activity, negative = inhibition": "15.6% [at 95 µM] (inactive)"},
      {"molecule": "CCc1cccc(C)c1N", "activity, negative = inhibition": "5.48% (inactive)"}
    ]}
  ]
}
